Active and inactive are the calls of the source. Rule as the data show it, unless noted: active = inhibition above about 25%; inactive = the rest.
Columns and labels:
[1] = biological target: Nuclear receptor coactivator 1 (Homo sapiens) (UniProt Q15788); experiment: SRC1 coactivator transcriptional activity inhibitors, confirmation, cell-based, luminescence, quadruplicate (AID 588820;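 active = mean inhibition above 46.68%, the untreated control wells mean plus 3 SD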;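 also: 0% = DMSO wells and 100% = gossypol 36 µM treated wells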); conditions: HEK293 GAL4-SRC1 luciferase reporter, at 3.6 µM, hits give high values
[2] = VP16 transactivation inhibitors, counter-screen for SRC1 inhibitor project, cell-based, luminescence, high throughput (AID 588824); conditions: cell-based VP16 transactivation luciferase luminescence; at 3.6 µM; hits give high values

Chain of Nuclear receptor coactivator 1 (Homo sapiens) (Q15788 whole entry, looked up, the tested form may be a part): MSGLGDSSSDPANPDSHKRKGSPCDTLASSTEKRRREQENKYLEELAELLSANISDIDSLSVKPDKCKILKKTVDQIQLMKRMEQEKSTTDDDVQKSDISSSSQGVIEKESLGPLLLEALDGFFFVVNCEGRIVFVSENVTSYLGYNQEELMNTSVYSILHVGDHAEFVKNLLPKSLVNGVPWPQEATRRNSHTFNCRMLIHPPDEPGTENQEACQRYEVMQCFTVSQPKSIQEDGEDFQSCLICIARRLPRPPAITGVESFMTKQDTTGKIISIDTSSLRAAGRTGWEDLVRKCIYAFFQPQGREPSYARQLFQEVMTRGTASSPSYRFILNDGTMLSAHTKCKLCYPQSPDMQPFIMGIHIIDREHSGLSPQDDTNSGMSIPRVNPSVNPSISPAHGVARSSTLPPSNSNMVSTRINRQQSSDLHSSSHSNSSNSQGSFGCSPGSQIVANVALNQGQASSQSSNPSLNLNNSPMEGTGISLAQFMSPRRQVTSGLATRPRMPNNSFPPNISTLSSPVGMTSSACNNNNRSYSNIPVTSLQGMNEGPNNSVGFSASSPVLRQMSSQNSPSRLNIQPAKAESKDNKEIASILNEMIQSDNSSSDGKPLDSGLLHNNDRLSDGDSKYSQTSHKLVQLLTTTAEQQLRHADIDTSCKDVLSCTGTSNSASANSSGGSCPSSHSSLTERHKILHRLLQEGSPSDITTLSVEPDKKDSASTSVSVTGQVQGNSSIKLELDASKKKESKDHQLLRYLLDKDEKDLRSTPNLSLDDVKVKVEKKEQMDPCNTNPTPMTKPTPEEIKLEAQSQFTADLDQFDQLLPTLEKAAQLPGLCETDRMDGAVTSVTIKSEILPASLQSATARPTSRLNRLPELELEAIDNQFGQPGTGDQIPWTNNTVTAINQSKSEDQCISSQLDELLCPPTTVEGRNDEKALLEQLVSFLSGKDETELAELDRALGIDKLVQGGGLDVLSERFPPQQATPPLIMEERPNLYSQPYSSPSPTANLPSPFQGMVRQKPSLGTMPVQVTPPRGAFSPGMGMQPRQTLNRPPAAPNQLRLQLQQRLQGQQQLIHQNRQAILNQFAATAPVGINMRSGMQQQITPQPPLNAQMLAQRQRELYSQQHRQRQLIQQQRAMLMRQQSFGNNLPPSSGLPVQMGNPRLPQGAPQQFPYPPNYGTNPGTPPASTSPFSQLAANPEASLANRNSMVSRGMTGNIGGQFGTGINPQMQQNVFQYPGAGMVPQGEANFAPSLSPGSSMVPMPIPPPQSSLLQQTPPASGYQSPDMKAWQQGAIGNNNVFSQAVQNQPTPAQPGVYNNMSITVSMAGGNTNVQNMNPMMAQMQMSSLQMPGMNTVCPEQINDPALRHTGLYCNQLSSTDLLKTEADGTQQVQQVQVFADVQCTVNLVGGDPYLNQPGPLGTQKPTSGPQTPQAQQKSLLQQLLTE

Row | SMILES | inhibition [1] | inhibition [2]
1 | CC1CCCCN1c1ncnc2ccccc12 (centres undefined) | 18.5% (inactive) | 17.9% (inactive)
2 | COc1ccc(Cc2nnc(NC(=O)c3cc(OC)c(OC)c(OC)c3)s2)cc1OC | -22.8% (inactive) | -17.4% (inactive)
3 | CCCCCOc1ccc(/C=C/c2c([N+](=O)[O-])c(=O)n(C)c(=O)n2C)cc1 | 23.6% (inactive) | 22.4% (inactive)
4 | COC(=O)C(C)Sc1nc(NCc2ccccc2)nc(N(C)C)n1 (centres undefined) | -11.2% (inactive) | -11.6% (inactive)
5 | Cc1cccc(N2CCN(C(=O)CSc3nc4ccccc4nc3N3CC(C)OC(C)C3)CC2)c1C (centres undefined) | -26.1% (inactive) | 12.3% (inactive)
6 | CN(CC(=O)Nc1c(Cl)cccc1Cl)C(=O)CNC(=O)c1ccc2ccccc2c1 | -23.2% (inactive) | -11.1% (inactive)
7 | O=C(CCCCC(=O)NN=Cc1ccccc1O)NN=Cc1ccccc1O | 37.3% (inactive) | 39% (active)
8 | Cc1ccnc(SC2CC(=O)N(c3ccc(C(C)C)cc3)C2=O)n1 (centres undefined) | 7.69% (inactive) | -8.25% (inactive)
9 | O=C(c1ccccc1)N1CCN(Cc2ccc3c(c2)OCO3)CC1 | 0.9% (inactive) | 3.86% (inactive)
10 | CCOc1cc(/C=N/Nc2nc3ccccc3[nH]2)cc(Br)c1OCC(=O)N(C)C | -9.77% (inactive) | -3.09% (inactive)
11 | COc1ccccc1C(=O)N(Cc1ccc(C)o1)C1CCS(=O)(=O)C1 (centres undefined) | -7.5% (inactive) | 3.3% (inactive)
12 | Cc1cc(NCc2cccnc2)no1 | -7.64% (inactive) | 9.01% (inactive)

Reference: PubChem BioAssay
